Laboratory results from PubChem BioAssay (EPA / NIEHS).
Active and inactive are the calls of the source. How the source made its calls: active means hit-call score of the fitted dose curve at least 0.9, where 1 is the maximum; inactive means score below 0.9.

Assays:
Conditions in all cases: mRNA level, 48 h; actives raise or lower the signal
[1] = read-out: JUN Transcription Factor, JUN (gene 3725); experiment: LTEA_HepaRG_JUN: Life Technologies and Expression Analysis (LTEA) Assay for JUN Transcription Factor using HepaRG (AID 2283513)
How it was run: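 Gene-expression endpoint: JUN mRNA (qRT-PCR, normalized to three reference genes) in HepaRG cultures treated 48 h with chemicals, duplicate wells, 100 uM maximum with half-log dilutions; bidirectional fitting relative to 0.5% DMSO.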

[2] = read-out: Lipase C (LIPC), LIPC (gene 3990); experiment: LTEA_HepaRG_LIPC: Life Technologies and Expression Analysis (LTEA) Assay for Lipase C (LIPC) using HepaRG (AID 2283514)
How it was run: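 LIPC expression was quantified by qRT-PCR against three housekeeping genes (ACTB, GAPDH, POLR2A). Differentiated human HepaRG cells received eight half-log doses (top 100 uM, 0.5% DMSO) in duplicate for 48 h; fitting bidirectional relative to DMSO.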

[3] = read-out: Lipoprotein lipase (LPL), LPL (gene 4023); experiment: LTEA_HepaRG_LPL: Life Technologies and Expression Analysis (LTEA) Assay for Lipoprotein lipase (LPL) using HepaRG (AID 2283515)
How it was run: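 LPL transcript levels quantified by TaqMan qRT-PCR against three housekeeping genes after 48 h chemical treatment of HepaRG cells. Eight-point half-log series from 100 uM in 0.5% DMSO, tested in duplicate; bidirectional fitting versus vehicle.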

[4] = read-out: MicroRNA 122 (MIR122), gene 406906; experiment: LTEA_HepaRG_MIR122: Life Technologies and Expression Analysis (LTEA) Assay for MicroRNA 122 (MIR122) using HepaRG (AID 2283516); further: the transcript read is the microRNA miR-122
How it was run: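 Changes in transcript abundance, up or down relative to 0.5% DMSO vehicle, were scored after 48 h chemical treatment of HepaRG cells (maximum 100 uM). Quantification used TaqMan qRT-PCR normalized to housekeeping genes.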

[5] = read-out: matrix metalloproteinase-10 (MMP10), MMP10 (gene 4319); experiment: LTEA_HepaRG_MMP10: Life Technologies and Expression Analysis (LTEA) Assay for matrix metalloproteinase-10 (MMP10) using HepaRG (AID 2283517)
How it was run: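 Expression measured by TaqMan qRT-PCR with ACTB/GAPDH/POLR2A normalisation after 48 h chemical exposure of HepaRG cells. Eight half-log concentrations, top 100 uM, 0.5% DMSO vehicle, duplicates; gain or loss fitted against vehicle.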

MYC, MYC (gene 4609) = experiment: LTEA_HepaRG_MYC: Life Technologies and Expression Analysis (LTEA) Assay for MYC using HepaRG (AID 2283518)
How it was run: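 Differentiated HepaRG cells exposed 48 h in serum-free induction medium to 8 concentrations (top 100 uM, half-log steps; 0.5% DMSO), duplicate. MYC mRNA measured by Fluidigm qRT-PCR, normalized to ACTB, GAPDH, POLR2A; bidirectional fit versus DMSO.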

[6] = read-out: matrix metalloproteinase-3 (MMP3), MMP3 (gene 4314); experiment: LTEA_HepaRG_MMP3: Life Technologies and Expression Analysis (LTEA) Assay for matrix metalloproteinase-3 (MMP3) using HepaRG (AID 2283519)
How it was run: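 Fluidigm-based TaqMan qRT-PCR, normalized to ACTB, GAPDH and POLR2A and fitted bidirectionally versus 0.5% DMSO, measured transcript levels. Treatment: duplicate 48 h exposures of HepaRG cells, ~100,000/well, to eight half-log concentrations topping at 100 uM.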

[7] = read-out: Paternally Expressed 10 (PEG10), PEG10 (gene 23089); experiment: LTEA_HepaRG_PEG10: Life Technologies and Expression Analysis (LTEA) Assay for Paternally Expressed 10 (PEG10) using HepaRG (AID 2283520)
How it was run: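 After 48 h exposure of differentiated HepaRG cells (0.5% DMSO vehicle, eight concentrations up to 100 uM, duplicates), PEG10 mRNA was measured by TaqMan qRT-PCR. Values were normalised to endogenous control genes and analysed bidirectionally against vehicle.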

[8] = read-out: Nuclear factor NF-kappa-B p105 subunit (Homo sapiens) (UniProt P19838); experiment: LTEA_HepaRG_NFKB1: Life Technologies and Expression Analysis (LTEA) Assay for Nuclear Factor Kappa B Subunit 1 (NFKB1) using HepaRG (AID 2283521)
How it was run: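 Differentiated human HepaRG cells were exposed for 48 h in serum-free induction medium to eight concentrations (top 100 uM, half-log steps, 0.5% DMSO), in duplicate. NFKB1 mRNA was measured by TaqMan qRT-PCR, normalized to ACTB/GAPDH/POLR2A, and fitted bidirectionally against DMSO.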

[9] = read-out: Protein phosphatase 2A (PPP2R4), PTPA (gene 5524); experiment: LTEA_HepaRG_PPP2R4: Life Technologies and Expression Analysis (LTEA) Assay for Protein phosphatase 2A (PPP2R4) using HepaRG (AID 2283522)
How it was run: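 Using HepaRG cultures maintained in 0.5% DMSO, chemicals are tested 48 h at up to 100 uM in duplicate. Induction or suppression of PPP2R4 mRNA, measured by qRT-PCR, is fitted bidirectionally against the vehicle baseline.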

[10] = read-out: Phosphatase and tensin (PTEN), PTEN (gene 5728); experiment: LTEA_HepaRG_PTEN: Life Technologies and Expression Analysis (LTEA) Assay for Phosphatase and tensin (PTEN) using HepaRG (AID 2283523)
How it was run: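 Read-out: TaqMan qRT-PCR of PTEN transcript, normalized to three housekeeping genes, fitted in both directions against 0.5% DMSO. Differentiated human HepaRG cultures received chemicals for 48 h, eight-point half-log series topping at 100 uM.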

[11] = read-out: solute carrier (SLC22A1), SLC22A1 (gene 6580); experiment: LTEA_HepaRG_SLC22A1: Life Technologies and Expression Analysis (LTEA) Assay for solute carrier (SLC22A1) using HepaRG (AID 2283524)
How it was run: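 Transcript level of SLC22A1 quantified by qRT-PCR (normalized to three housekeeping genes) after 48 h chemical exposure of HepaRG cells, eight concentrations up to 100 µM, half-log steps, 0.5% DMSO vehicle. Gain or loss relative to DMSO fitted bidirectionally.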

[12] = read-out: Pyruvate Dehydrogenase Kinase 4 (PDK4), PDK4 (gene 5166); experiment: LTEA_HepaRG_PDK4: Life Technologies and Expression Analysis (LTEA) Assay for Pyruvate Dehydrogenase Kinase 4 (PDK4) using HepaRG (AID 2283525)
How it was run: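 Readout is qRT-PCR of PDK4 transcript, normalized to three housekeeping genes, with bidirectional fitting against 0.5% DMSO vehicle. Differentiated HepaRG cells were treated 48 h in serum-free induction medium, duplicate wells, eight-point half-log series topping at 100 uM.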

[13] = read-out: NAD(P)H dehydrogenase [quinone] 1 (NQO1), NQO1 (gene 1728); experiment: LTEA_HepaRG_NQO1: Life Technologies and Expression Analysis (LTEA) Assay for NAD(P)H dehydrogenase [quinone] 1 (NQO1) using HepaRG (AID 2283526)
How it was run: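 In this assay, gene expression is read by qRT-PCR after 48 h exposure of HepaRG cells to eight concentrations (max 100 uM, half-log) in 0.5% DMSO. Each chemical runs in duplicate, and activity is scored relative to vehicle.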

[14] = read-out: Nuclear factor erythroid 2-related factor 2 (Homo sapiens) (UniProt Q16236); experiment: LTEA_HepaRG_NFE2L2: Life Technologies and Expression Analysis (LTEA) Assay for Nuclear factor erythroid 2-related factor 2 (NFE2L2) Transcription Factor using HepaRG (AID 2283527);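 further: TaqMan qRT-PCR transcript level normalised to ACTB GAPDH and POLR2A housekeeping genes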
How it was run: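 NFE2L2 transcript level was read by qRT-PCR (housekeeping ACTB/GAPDH/POLR2A normalisation) after 48 h chemical treatment of HepaRG in serum-free induction medium. Duplicate 8-point half-log curves, top 100 uM, 0.5% DMSO vehicle; up- or down-regulation fitted against vehicle.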

[15] = read-out: succinate dehydrogenase complex iron sulfur subunit B (SDHB), SDHB (gene 6390); experiment: LTEA_HepaRG_SDHB: Life Technologies and Expression Analysis (LTEA) Assay for succinate dehydrogenase complex iron sulfur subunit B (SDHB) using HepaRG (AID 2283528)
How it was run: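 HepaRG, 48 h exposure, 8-pt half-log series from 100 uM in 0.5% DMSO, duplicates. Readout: SDHB mRNA by Fluidigm qRT-PCR vs housekeeping genes; bidirectional fit relative to DMSO.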

[16] = read-out: Signal transducer and activator of transcription 3 (Homo sapiens) (UniProt P40763); experiment: LTEA_HepaRG_STAT3: Life Technologies and Expression Analysis (LTEA) Assay for Signal transducer and activator of transcription (STAT3) using HepaRG (AID 2283529)
How it was run: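 STAT3 transcript quantified by qRT-PCR against three housekeeping genes (ACTB, GAPDH, POLR2A), fitted both directions relative to DMSO. HepaRG cultures exposed 48 h to eight half-log concentrations, top 100 uM, 0.5% DMSO, serum-free induction medium.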

[17] = read-out: solute carrier (SLCO1B1), SLCO1B1 (gene 10599); experiment: LTEA_HepaRG_SLCO1B1: Life Technologies and Expression Analysis (LTEA) Assay for solute carrier (SLCO1B1) using HepaRG (AID 2283530)
How it was run: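 Differentiated human HepaRG cells were exposed for 48 h in serum-free induction medium to eight half-log concentrations, top 100 uM, in 0.5% DMSO. SLCO1B1 mRNA was measured by qRT-PCR, normalized to ACTB, GAPDH and POLR2A, and fitted bidirectionally against DMSO.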

Measured: outcome

Chain of Signal transducer and activator of transcription 3 (Homo sapiens) (P40763 whole entry, looked up): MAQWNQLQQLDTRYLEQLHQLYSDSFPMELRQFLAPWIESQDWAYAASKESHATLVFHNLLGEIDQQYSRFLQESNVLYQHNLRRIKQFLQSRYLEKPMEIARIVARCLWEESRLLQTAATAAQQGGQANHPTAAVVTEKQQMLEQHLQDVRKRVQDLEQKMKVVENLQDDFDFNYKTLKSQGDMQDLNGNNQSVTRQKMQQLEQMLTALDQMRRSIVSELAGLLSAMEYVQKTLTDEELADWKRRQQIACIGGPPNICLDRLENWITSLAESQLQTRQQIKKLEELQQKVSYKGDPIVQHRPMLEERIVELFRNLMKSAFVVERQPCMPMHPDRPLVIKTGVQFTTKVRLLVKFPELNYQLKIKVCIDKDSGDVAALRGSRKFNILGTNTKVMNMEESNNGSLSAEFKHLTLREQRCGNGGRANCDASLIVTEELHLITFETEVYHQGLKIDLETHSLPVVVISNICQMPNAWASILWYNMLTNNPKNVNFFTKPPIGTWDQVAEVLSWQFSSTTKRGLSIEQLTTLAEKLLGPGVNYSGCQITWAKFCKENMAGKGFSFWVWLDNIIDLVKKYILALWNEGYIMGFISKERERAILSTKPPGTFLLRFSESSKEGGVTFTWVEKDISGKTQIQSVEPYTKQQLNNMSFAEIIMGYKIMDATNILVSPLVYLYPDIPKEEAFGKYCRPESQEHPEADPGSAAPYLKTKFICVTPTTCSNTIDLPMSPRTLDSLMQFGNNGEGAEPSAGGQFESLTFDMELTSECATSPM
Chain of Nuclear factor NF-kappa-B p105 subunit (Homo sapiens) (P19838 whole entry, looked up): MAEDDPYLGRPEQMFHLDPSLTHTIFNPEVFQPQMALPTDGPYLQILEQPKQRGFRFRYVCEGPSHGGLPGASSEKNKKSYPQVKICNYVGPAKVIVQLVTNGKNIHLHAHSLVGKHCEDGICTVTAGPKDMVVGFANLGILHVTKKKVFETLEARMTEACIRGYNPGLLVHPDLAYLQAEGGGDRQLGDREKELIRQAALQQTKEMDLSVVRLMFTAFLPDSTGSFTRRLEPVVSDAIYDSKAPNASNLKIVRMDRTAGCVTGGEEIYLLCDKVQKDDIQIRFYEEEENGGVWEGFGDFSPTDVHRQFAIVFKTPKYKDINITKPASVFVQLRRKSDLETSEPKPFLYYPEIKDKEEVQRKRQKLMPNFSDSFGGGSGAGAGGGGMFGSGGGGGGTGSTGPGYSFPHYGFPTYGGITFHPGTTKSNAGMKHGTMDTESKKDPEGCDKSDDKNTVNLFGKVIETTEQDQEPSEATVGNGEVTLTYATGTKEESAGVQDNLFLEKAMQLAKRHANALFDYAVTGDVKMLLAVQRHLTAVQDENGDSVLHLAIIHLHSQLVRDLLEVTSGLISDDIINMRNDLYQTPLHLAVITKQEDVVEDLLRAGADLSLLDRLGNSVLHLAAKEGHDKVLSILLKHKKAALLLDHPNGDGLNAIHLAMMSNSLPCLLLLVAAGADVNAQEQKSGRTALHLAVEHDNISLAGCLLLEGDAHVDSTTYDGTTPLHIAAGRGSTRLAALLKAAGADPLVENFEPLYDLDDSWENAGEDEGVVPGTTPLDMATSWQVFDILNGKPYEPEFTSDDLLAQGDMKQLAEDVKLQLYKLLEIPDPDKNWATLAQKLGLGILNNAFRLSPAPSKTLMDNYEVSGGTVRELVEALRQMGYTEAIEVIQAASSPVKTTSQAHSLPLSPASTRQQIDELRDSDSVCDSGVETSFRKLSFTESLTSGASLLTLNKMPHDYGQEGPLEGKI
Chain of Nuclear factor erythroid 2-related factor 2 (Homo sapiens) (Q16236 whole entry, looked up): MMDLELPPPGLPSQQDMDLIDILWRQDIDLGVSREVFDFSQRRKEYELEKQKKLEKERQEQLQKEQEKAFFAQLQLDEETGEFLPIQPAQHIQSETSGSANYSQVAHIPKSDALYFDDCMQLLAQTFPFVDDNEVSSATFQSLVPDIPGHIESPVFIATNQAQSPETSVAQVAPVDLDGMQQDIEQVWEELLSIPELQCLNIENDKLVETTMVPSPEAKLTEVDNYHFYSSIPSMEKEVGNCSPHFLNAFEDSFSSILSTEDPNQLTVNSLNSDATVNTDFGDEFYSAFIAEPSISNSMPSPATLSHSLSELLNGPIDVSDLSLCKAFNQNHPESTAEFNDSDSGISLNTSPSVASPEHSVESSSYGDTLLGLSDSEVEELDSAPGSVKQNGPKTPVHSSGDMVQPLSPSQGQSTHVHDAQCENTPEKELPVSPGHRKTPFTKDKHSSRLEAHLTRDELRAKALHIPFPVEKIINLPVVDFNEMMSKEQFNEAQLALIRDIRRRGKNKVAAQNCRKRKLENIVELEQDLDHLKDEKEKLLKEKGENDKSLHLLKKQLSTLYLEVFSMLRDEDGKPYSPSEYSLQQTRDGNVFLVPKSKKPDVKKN

c1cc[n+]2c(c1)-c1cccc[n+]1CC2
inactive: [1] | [2] | [3] | [4] | [5] | MYC, MYC (gene 4609) | [6] | [7] | [8] | [9] | [10] | [11] | [12] | [13] | [14] | [15] | [16] | [17]
